# From PubChem BioAssay (Tox21)
# Values without a mark were called inactive. Results filed as inconclusive are left out. A call without a number means that no potency is given here. The source made the active and inactive calls. Unless noted, calls follow the shape of the full dose curve.
# Tests used:
# [1] = Nuclear factor erythroid 2-related factor 2/antioxidant responsive element (Nrf2/ARE) small molecule agonists: qHTS cell viability counter screen in human keratinocytes (AID 1919968; active = well fitted curve in the direction sought with a large enough effect in the repeat runs; an effect the other way counts as inactive or inconclusive; also: nearly all actives have a fitted effect of over 55% in size; also: potency is read from the fitted curve at half-maximal effect)
# Summary of the method: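 Stably transfected HaCaT (KeratinoSens), 1,500/well. Test agents in DMSO were applied for 23 h, 37 C/5% CO2. CellTiter-Fluor was incubated 1 h before the fluorescence read.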
# [2] = Nuclear factor erythroid 2-related factor 2/antioxidant responsive element (Nrf2/ARE) small molecule agonists: luciferase reporter gene qHTS assay in human keratinocytes (AID 1919969); also: nearly all actives have a fitted effect of over 35% in size; also: potency is read from the fitted curve at half-maximal effect
# [3] = molecular target: Gonadotropin-releasing hormone receptor (Homo sapiens) (UniProt P30968); test: Human gonadotropin-releasing hormone receptor (GnRHR) small molecule agonists, calcium flux assay in GnRHR-HEK293 cells (AID 1920063); also: nearly all actives have a fitted effect of over 35% in size
# Chain of Gonadotropin-releasing hormone receptor (Homo sapiens) (P30968 whole entry, looked up): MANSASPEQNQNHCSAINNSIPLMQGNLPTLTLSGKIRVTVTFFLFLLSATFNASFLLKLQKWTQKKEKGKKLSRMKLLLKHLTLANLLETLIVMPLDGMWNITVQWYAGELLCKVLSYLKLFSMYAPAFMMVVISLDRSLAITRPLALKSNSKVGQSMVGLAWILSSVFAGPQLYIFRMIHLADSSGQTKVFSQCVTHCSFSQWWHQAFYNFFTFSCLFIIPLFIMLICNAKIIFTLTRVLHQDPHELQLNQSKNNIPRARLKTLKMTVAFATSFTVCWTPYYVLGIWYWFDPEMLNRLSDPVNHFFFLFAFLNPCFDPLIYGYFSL
# Summary of the method: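 Stable human GnRHR HEK293 line. 18 h plating, then calcium dye for 1 h at 37 C. Agonist-mode compound addition from DMSO stocks; fluorescence monitored 3 min.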
# [4] = molecular target: KiSS-1 receptor (Homo sapiens) (UniProt Q969F8); test: Human kisspeptin (KISS1R) small molecule agonists, calcium flux assay in KISS1R-HEK293 cells (AID 1920064; active = well fitted curve in the direction sought with a large enough effect in the repeat runs; an effect the other way counts as inactive or inconclusive)
# Chain of KiSS-1 receptor (Homo sapiens) (Q969F8 whole entry, looked up): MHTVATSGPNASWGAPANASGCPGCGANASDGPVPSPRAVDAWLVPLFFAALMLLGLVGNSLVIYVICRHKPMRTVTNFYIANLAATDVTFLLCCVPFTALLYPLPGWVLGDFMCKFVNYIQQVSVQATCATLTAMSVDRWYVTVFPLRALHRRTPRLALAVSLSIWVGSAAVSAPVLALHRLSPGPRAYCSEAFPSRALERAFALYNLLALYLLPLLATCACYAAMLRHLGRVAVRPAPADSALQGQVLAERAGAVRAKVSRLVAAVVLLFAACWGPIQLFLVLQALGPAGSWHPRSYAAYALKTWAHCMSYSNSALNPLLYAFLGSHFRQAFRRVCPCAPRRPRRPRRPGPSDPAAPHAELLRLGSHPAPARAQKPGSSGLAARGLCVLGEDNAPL
# Summary of the method: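 After overnight (18 h) culture at 37 C/5% CO2, human KISS1R-HEK293 cells received calcium dye for 1 h, then test compound; emission at 540 nm (excitation 480 nm) was tracked for 3 min.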
# [5] = p53 small molecule agonists, cell-based qHTS assay with human liver microsomes: qHTS cell viability counter screen (AID 1963579); also: nearly all actives have a fitted effect of over 45% in size
# Summary of the method: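 Metabolic activation used human liver microsomes and NADPH, both 0.5 mg/mL final, over 16 hours at 37 C on p53RE-bla cells (4,000/well). Cytotoxicity measured by CellTiter-Glo luminescence, 30 min at room temperature.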
# [6] = molecular target: 5-hydroxytryptamine receptor 2A (Homo sapiens) (UniProt P28223); test: 5-hydroxytryptamine receptor 2A (HTR2A) small molecule antagonists, cell-based qHTS assay (AID 1963586); also: nearly all actives have a fitted effect of over 45% in size
# Chain of 5-hydroxytryptamine receptor 2A (Homo sapiens) (P28223 whole entry, looked up): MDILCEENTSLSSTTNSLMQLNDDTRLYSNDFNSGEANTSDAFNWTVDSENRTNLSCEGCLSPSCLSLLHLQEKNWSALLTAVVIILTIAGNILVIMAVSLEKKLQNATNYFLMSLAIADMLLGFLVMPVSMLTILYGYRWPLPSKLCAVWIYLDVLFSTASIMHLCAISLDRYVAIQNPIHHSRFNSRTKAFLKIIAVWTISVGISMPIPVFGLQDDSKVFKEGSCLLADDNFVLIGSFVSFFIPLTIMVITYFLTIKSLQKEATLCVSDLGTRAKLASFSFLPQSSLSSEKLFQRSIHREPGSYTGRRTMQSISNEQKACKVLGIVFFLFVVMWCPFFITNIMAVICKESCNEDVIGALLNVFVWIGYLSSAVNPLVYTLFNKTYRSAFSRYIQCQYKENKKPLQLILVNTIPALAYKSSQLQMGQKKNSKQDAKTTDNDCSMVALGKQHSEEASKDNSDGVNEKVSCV
# Summary of the method: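 CHO cells stably expressing human HTR2A were plated for 18 h at 37 C, then loaded with calcium dye for 1 h. Compounds were preincubated 5 min at room temperature before DOI (4 nM solution) was added. Kinetic fluorescence was read for 3 min.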
# [7] = molecular target: 5-hydroxytryptamine receptor 2A (Homo sapiens) (UniProt P28223); test: 5-hydroxytryptamine receptor 2A (HTR2A) small molecule agonists, cell-based qHTS assay (AID 1963587); also: nearly all actives have a fitted effect of over 30% in size
# Summary of the method: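 CHO cells stably expressing human HTR2A, plated 18 h, loaded with calcium dye 1 h at 37 C. Agonist mode: compounds added and intracellular calcium fluorescence recorded kinetically for 2 min at 1 sec intervals.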
# [8] = molecular target: Muscarinic acetylcholine receptor M1 (Homo sapiens) (UniProt P11229); test: Cholinergic receptor muscarinic 1 (CHRM1) small molecule antagonists, cell-based qHTS assay (AID 1963588); also: nearly all actives have a fitted effect of over 40% in size
# Chain of Muscarinic acetylcholine receptor M1 (Homo sapiens) (P11229 whole entry, looked up): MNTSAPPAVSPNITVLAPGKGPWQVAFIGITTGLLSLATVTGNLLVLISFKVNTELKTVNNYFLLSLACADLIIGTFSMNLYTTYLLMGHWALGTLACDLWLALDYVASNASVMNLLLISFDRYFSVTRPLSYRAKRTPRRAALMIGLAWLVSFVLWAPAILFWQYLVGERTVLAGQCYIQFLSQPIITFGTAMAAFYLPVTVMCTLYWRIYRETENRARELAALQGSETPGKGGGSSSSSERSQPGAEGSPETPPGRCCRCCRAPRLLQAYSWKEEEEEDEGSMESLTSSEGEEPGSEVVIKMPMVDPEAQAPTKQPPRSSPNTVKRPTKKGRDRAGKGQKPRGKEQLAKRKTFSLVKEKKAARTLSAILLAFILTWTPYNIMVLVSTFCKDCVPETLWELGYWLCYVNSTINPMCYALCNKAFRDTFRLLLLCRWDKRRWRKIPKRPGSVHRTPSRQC
# Summary of the method: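 Compounds were tested at 15 concentrations in three independent runs. Dye-loaded CHRM1-CHO cells were exposed 5 min at room temperature before stimulation by acetylcholine added at 50nM. Intracellular calcium was read kinetically on FDSS for 3 min.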
# [9] = molecular target: Muscarinic acetylcholine receptor M1 (Homo sapiens) (UniProt P11229); test: Cholinergic receptor muscarinic 1 (CHRM1) small molecule agonists, cell-based qHTS assay (AID 1963589); also: nearly all actives have a fitted effect of over 35% in size
# Summary of the method: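 Kinetic fluorescence (1 s intervals) of calcium-sensitive dye in human M1 CHO cells after compound addition; cells pre-incubated 18 h at 37 C/5% CO2 and dye-loaded 1 h.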
# [10] = cAMP Responsive Elements (CRE) small molecule agonists, cell-based qHTS assay (AID 1963590)
# Summary of the method: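 Test agents in DMSO were incubated 3 h at 37 C/5% CO2 with CRE-bla HEK 293T cells seeded 18 h earlier; LiveBLAzer B/G FRET substrate was added and read after 2 h at room temperature.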
# [11] = cAMP Responsive Elements (CRE) small molecule antagonists, cell-based qHTS assay (AID 1963591; active = well fitted inhibition curve with a large enough effect in the signal ratio in the repeat runs, not every such curve was filed as active; the % refers to the signal ratio)
# Summary of the method: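 Reporter line CRE-bla HEK 293T in dialyzed-FBS DMEM; cells preincubated 18 h, treated 3 h with compound plus NKH477 (0.25 uM final); LiveBLAzer FRET, 2 h RT.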
# [12] = molecular target: Beta-2 adrenergic receptor (Homo sapiens) (UniProt P07550); test: Adrenergic beta2 receptor (ADRB2) small molecule antagonists, cell-based qHTS assay (AID 1963592); also: series mostly up to about 92 µM; nearly all actives have a fitted effect of over 50% in size
# Chain of Beta-2 adrenergic receptor (Homo sapiens) (P07550 whole entry, looked up): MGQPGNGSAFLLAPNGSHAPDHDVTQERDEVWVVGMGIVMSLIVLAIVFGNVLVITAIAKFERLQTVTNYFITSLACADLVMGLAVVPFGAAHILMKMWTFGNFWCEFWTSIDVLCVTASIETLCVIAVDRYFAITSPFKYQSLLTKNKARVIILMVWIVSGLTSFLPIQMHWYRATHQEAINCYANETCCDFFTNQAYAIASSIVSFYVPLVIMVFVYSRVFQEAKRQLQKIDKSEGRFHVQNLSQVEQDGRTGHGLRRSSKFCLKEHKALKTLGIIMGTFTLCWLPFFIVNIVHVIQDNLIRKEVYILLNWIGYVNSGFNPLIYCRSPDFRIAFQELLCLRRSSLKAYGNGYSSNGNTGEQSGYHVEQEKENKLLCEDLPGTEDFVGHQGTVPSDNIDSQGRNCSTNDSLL
# Summary of the method: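 Assay format: CHO-ADRB2 cells, 18-20hr seeding at 37C/5% CO2, then compound plus 1nM isoproterenol agonist mix for 0.5hr RT. Homogeneous time-resolved fluorescence cAMP detection after 1hr, expressed as 665/615 nm ratio.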
# [13] = molecular target: Beta-2 adrenergic receptor (Homo sapiens) (UniProt P07550); test: Adrenergic beta2 receptor (ADRB2) small molecule agonists, cell-based qHTS assay (AID 1963593);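 also: CHO cells stably overexpressing human ADRB2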
# Summary of the method: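 CHO cells stably over-expressing ADRB2 were plated overnight at 37C, then dosed with compounds plus a stimulation mix containing 100uM IBMX and 25uM Ro-20-1724 for 0.5hr at room temperature. cAMP was measured by HTRF competition, 1hr.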
# [14] = molecular target: D(2) dopamine receptor (Homo sapiens) (UniProt P14416); test: Dopamine D2 receptor (DRD2) small molecule agonists, cell-based qHTS assay (AID 1963594); also: nearly all actives have a fitted effect of over 35% in size
# Chain of D(2) dopamine receptor (Homo sapiens) (P14416 whole entry, looked up): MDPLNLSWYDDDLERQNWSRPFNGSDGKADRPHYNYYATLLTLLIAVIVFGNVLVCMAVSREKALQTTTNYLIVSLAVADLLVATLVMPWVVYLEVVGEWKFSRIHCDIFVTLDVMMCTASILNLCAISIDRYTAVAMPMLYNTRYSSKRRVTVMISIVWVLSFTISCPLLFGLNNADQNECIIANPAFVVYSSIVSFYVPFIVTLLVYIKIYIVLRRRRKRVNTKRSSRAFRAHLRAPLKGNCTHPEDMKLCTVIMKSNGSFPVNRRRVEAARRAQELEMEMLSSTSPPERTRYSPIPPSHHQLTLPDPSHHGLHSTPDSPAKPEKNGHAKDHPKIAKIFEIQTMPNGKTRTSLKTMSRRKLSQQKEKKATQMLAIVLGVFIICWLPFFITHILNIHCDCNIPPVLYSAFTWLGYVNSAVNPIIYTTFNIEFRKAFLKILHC
# Summary of the method: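 HEK293 cells stably expressing human DRD2, pre-treated with PDE inhibitor Ro20-1724 (0.1 mM final) and compound 10 min at room temperature, then stimulated with NKH477 (200nM […]) for 30 min. cAMP read by HTRF (665/620 nm).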
# [15] = molecular target: D(2) dopamine receptor (Homo sapiens) (UniProt P14416); test: Dopamine D2 receptor (DRD2) small molecule antagonists, cell-based qHTS assay (AID 1963595; active = well fitted inhibition curve with a large enough effect in the signal ratio in the repeat runs, with a control signal flat; the % refers to the signal ratio)
# Summary of the method: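 In this cell-based antagonist screen, compounds act for 10 min at room temperature before a 30 min challenge with 12 nM quinpirole and 200 nM NKH477. cAMP is quantified by HTRF competition in DRD2-HEK293 cells containing 0.1 mM Ro20-1724.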
# [16] = G protein-coupled receptor (GPCR) small molecule agonists, calcium flux assay: HEK293 wild type cell line counter screen (AID 1920065)
# Summary of the method: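 Following 18 h incubation at 37 C/5% CO2, plates got calcium dye for 1 h; compounds, ATP or DMSO were then pinned in and fluorescence followed kinetically (480/540 nm).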
# [17] = p53 small molecule agonists, cell-based qHTS assay with rat liver microsomes: qHTS cell viability counter screen (AID 1963580); also: nearly all actives have a fitted effect of over 45% in size
# Summary of the method: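 After the beta-lactamase ratio was read, CellTiter-Glo was added to the same wells and luminescence measured at 30 min; cells had been treated 16 h at 37 C with compounds, rat liver microsomes and NADPH (0.5 mg/mL final each).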
# [18] = p53 small molecule agonists, cell-based qHTS assay: qHTS cell viability counter screen (AID 1963581); also: nearly all actives have a fitted effect of over 45% in size
# Summary of the method: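 qHTS counter screen: 16 h compound exposure at 37 C of p53RE-bla HCT-116 cells (4,000 per well, seeded 5 h prior), cell viability by ATP luminescence.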
# [19] = p53 small molecule agonists, cell-based qHTS assay with rat liver microsomes (AID 1963578)
# Summary of the method: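 Metabolic activation by rat liver microsomes and NADPH, each 0.5 mg/mL final, added right after compounds to p53RE-bla reporter cells (4,000/well, plated 5 h earlier). 16 h at 37 C, then LiveBLAzer substrate for 2 h at room temperature in the dark; fluorescence read-out.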
smiles,measurement,setting,value
Nc1ccc(/C=C/c2ccc(N)cc2S(=O)(=O)O)c(S(=O)(=O)O)c1,"activity change, negative = cytotoxicity",[1],-4.83% [at 0.349 µM]
same,"activity, positive = activation",[2],-0.938% [at 0.349 µM]
same,activity change,[3],"-1.31% [at 0.217 µM, hits give high values]"
same,activation,[4],-0.667% [at 0.29 µM]
same,"activity change, negative = cytotoxicity",[5],-0.304% [at 0.249 µM]
same,"activity, negative = inhibition",[6],63.5% [at 0.233 µM]
same,activation,[7],1.96% [at 0.292 µM]
same,"activity, negative = inhibition",[8],18% [at 0.232 µM]
same,activation,[9],0.145% [at 0.29 µM]
same,activation,[10],-0.633% [at 0.349 µM]
same,"activity change, negative = inhibition",[11],-10.6% [at 0.349 µM]
same,"activity change, negative = inhibition",[12],-6.48% [at 0.349 µM]
same,activation,[13],-7.68% [at 0.349 µM]
same,activation,[14],-13.5% [at 0.349 µM]
same,"activity change, negative = inhibition",[15],6.36% [at 0.348 µM]
COCCCOCCCOC,Potency,[1],inactive
same,Potency,[2],inactive
same,Potency,[3],inactive
same,Potency,[16],inactive
same,Potency,[5],inactive
same,Potency,[17],inactive
same,Potency,[18],inactive
same,Potency,[6],inactive
same,Potency,[7],inactive
same,Potency,[8],inactive
same,Potency,[9],inactive
same,Potency,[10],inactive
same,Potency,[11],inactive
same,Potency,[12],inactive
same,Potency,[13],inactive
same,Potency,[15],inactive
O=S(=O)(O)c1cc(O)ccc1O,Potency,[1],inactive
same,Potency,[2],inactive
same,Potency,[3],inactive
same,Potency,[4],inactive
same,Potency,[6],inactive
same,Potency,[7],inactive
same,Potency,[8],inactive
same,Potency,[9],inactive
same,Potency,[10],inactive
same,Potency,[11],inactive
same,Potency,[12],inactive
same,Potency,[13],inactive
same,Potency,[14],inactive
same,Potency,[15],inactive
O=C(Cl)c1c(Cl)cccc1Cl,Potency,[1],inactive
same,Potency,[2],inactive
same,Potency,[3],inactive
same,Potency,[16],inactive
same,Potency,[5],inactive
same,Potency,[17],inactive
same,Potency,[18],inactive
same,Potency,[6],inactive
same,Potency,[7],inactive
same,Potency,[8],inactive
same,Potency,[9],inactive
same,Potency,[10],inactive
same,Potency,[11],inactive
same,Potency,[12],inactive
same,Potency,[13],inactive
same,Potency,[14],inactive
same,Potency,[15],inactive
CC1=NN(c2cccc(S(=O)(=O)O)c2)C(=O)C1,Potency,[1],inactive
same,Potency,[2],inactive
same,Potency,[3],inactive
same,Potency,[16],inactive
same,Potency,[5],inactive
same,Potency,[17],inactive
same,Potency,[18],inactive
same,Potency,[6],inactive
same,Potency,[7],inactive
same,Potency,[8],inactive
same,Potency,[9],inactive
same,Potency,[10],inactive
same,Potency,[11],inactive
same,Potency,[12],inactive
same,Potency,[13],inactive
same,Potency,[14],inactive
same,Potency,[15],inactive
CNC(=O)C(c1ccccc1)c1ccccc1,Potency,[1],inactive
same,Potency,[2],inactive
same,Potency,[3],inactive
same,Potency,[4],inactive
same,Potency,[18],inactive
same,Potency,[7],inactive
same,Potency,[8],inactive
same,Potency,[9],inactive
same,Potency,[10],inactive
same,Potency,[11],inactive
same,Potency,[12],inactive
same,Potency,[14],inactive
same,Potency,[15],inactive
C=CC(=O)OCCn1c(=O)n(CCOC(=O)C=C)c(=O)n(CCOC(=O)C=C)c1=O,Potency,[1],30.6 µM (active)
same,Potency,[2],15.4 µM (active)
same,Potency,[3],inactive
same,Potency,[16],inactive
same,Potency,[19],inactive
same,Potency,[6],inactive
same,Potency,[7],inactive
same,Potency,[8],inactive
same,Potency,[9],inactive
same,Potency,[12],inactive
same,Potency,[14],inactive
same,Potency,[15],inactive
